Each structure is given as a SMILES string. “And” between values parts separate entries of the source, which are not always exact repeats. Equal values may be shown once. Some compounds were tested as several samples or in several runs, with calls that do not always agree. The source made the active and inactive calls. The calls were made as follows: active = hit-call score of the fitted dose curve at least 0.9, where 1 is the maximum; inactive = score below 0.9.

Read-out in the assay: Matrix Metallopeptidase 9 (MMP9), MMP9 (gene 4318)
Description: BSK_BF4T_MMP9: BioMAP Diversity Plus: BF4T Assay for Matrix Metallopeptidase 9 (MMP9) Biomarker Activity (AID 2284276). To be noted: primary human bronchial epithelial cells with fibroblasts. The protocol:
BSK_BF4T is a cell-based, multiplexed-readout assay that uses bronchial epithelial cells and dermal fibroblasts, a human vascular primary cell, with measurements taken at 24 hours after chemical dosing in a microplate: 96-well plate.BSK_BF4T_MMP9 is an assay component measured in the BSK_BF4T assay. It measures MMP-9 antibody related to regulation of gene expression using ELISA technology.Data from the assay component BSK_BF4T_MMP9 was analyzed at the endpoint, BSK_BF4T_MMP9, in the positive analysis fitting direction relative to DMSO as the negative control and baseline of activity. Using a type of binding reporter, gain or loss-of-signal activity can be used to understand protein changes. To generalize the intended target to other relatable targets, this assay endpoint is annotated to the 'protease' intended target family, where the subfamily is 'matrix metalloproteinase'.
The levels of cell surface (or secreted, indicated by the prefix "s") biomarker endpoints were measured by ELISA. Overt cytotoxicity to cells in confluent adherent cultures (all systems other than the BT system) was assessed by measuring total protein levels using sulforhodamine B (SRB) staining in parallel cultures at the time of biomarker measurements, indicated as SRB endpoints. For proliferation assays for adherent cell types, individual cell types are cultured at sub-confluence and relative cell numbers quantified by SRB staining at time points optimized for each system (48 h: 3C and CASM3C systems; 72 h: BT and HDF3CGF systems; 96 h: SAg system). SRB was performed by staining cells with 0.1% SRB after fixation with 10% TCA and reading wells at 560 nm.Viability and proliferation of PBMC (T cells) was quantified by Alamar Blue reduction for the SAg and BT systems. For PBMC viability (referred to as PBMC Cytotoxicity within the assay endpoint names), cells were plated (75,000/well in a 96-well plate) and then chemical samples added for 1 h before addition of activators, SEB and TSST-1 (20 ng/mL final concentration each). Cells were incubated for 90 h. Then, Alamar Blue (20 uL/well) (Invitrogen, Cat DAL1100) was added for 6 h, and the plates were read with a fluorescence microplate reader at 546/580 nm (excitation/emission). For PBMC proliferation, cells were plated and activated as above but incubated for only 16 h prior to addition of Alamar Blue. Plates were read after 6 h.
As to `FC(F)(Br)C(F)(F)C(F)(F)C(F)(F)C(F)(F)C(F)(F)Br`, the result was inactive.
With `OCC(F)(F)C(F)(F)C(F)(F)F`, the outcome was inactive.
The same measure, in the same setting: as for `O=C(O)C(F)(F)C(F)(F)C(F)(F)C(F)(F)C(F)(F)C(F)(F)C(F)(F)C(F)(F)C(F)(F)C(F)(F)C(F)(F)C(F)(F)C(F)(F)F`, the entry is “inactive”.
The AC50 is the concentration giving half of the maximal activity seen. Regarding `FC(F)(I)C(F)(F)C(F)(F)C(F)(F)I`, the AC50 is 54.1 µM (active) and 47 µM (active) and 46.8 µM (active).
With `FC(F)(F)C(F)(F)C(F)(F)C(F)(F)CCI`, the result was inactive.
Still for that read-out and setting: under `OCC(F)(F)C(F)(F)C(F)(F)C(F)(F)C(F)(F)C(F)F` stands “inactive”; under `C=CC(=O)OCC(F)(F)C(F)(F)C(F)(F)C(F)(F)C(F)(F)C(F)(F)C(F)(F)F`, “inactive”; under `FC(F)(F)C(F)(F)C(F)(F)C(F)(F)C(F)(F)C(F)(F)C(F)(F)I`, “inactive”.
Still for that read-out and setting: under `O=C(O)C(F)(OC(F)(F)C(F)(OC(F)(F)C(F)(OC(F)(F)C(F)(F)C(F)(F)F)C(F)(F)F)C(F)(F)F)C(F)(F)F` (stereo not given) stands “inactive”; under `FC(F)(F)C(F)(F)C(F)(F)N(C(F)(F)C(F)(F)C(F)(F)F)C(F)(F)C(F)(F)C(F)(F)F`, “inactive”.
Same read-out and setting: under `FC(F)(F)C(F)(F)CNCC(F)(F)C(F)(F)F` stands “inactive”; under `O=C(O)C(F)(F)C(F)(F)F`, “inactive”; under `O=S(=O)(OCC(F)F)C(F)(F)F`, “inactive”.
For the molecule `O=C(O)C(F)(F)C(F)(F)OC(F)(F)F`, the result was inactive.
On the same count and under the same terms, as for `O=S(=O)(O)C(F)(F)C(F)(F)C(F)(F)C(F)(F)C(F)(F)C(F)(F)C(F)(F)F`, the entry is “inactive”; as for `O=P(O)(O)OCCC(F)(F)C(F)(F)C(F)(F)C(F)(F)C(F)(F)C(F)(F)F`, “inactive”.
For the molecule `C=CC(F)(F)C(F)(F)C(F)(F)C(F)(F)C(F)(F)C(F)(F)C(F)(F)C(F)(F)F`, the result was inactive.
The same measure, in the same setting: under `N=C(N)C(F)(F)C(F)(F)C(F)(F)C(F)(F)C(F)(F)C(F)(F)C(F)(F)F` stands “inactive”; under `OCC(F)(F)C(F)(F)C(F)(F)C(F)(F)C(F)(F)C(F)(F)F`, “inactive”; under `O=C(O)C(F)(OC(F)(F)C(F)(OC(F)(F)C(F)(F)C(F)(F)F)C(F)(F)F)C(F)(F)F` (stereo not given), “inactive”.
Still for that read-out and setting: as for `FC(F)(F)C(F)(F)C(F)(F)C(F)(F)C(F)(F)C(F)(F)C(F)(F)C(F)(F)CCS`, the entry is “inactive”; as for `O=C(O)C=C(C(F)(F)F)C(F)(F)F`, “inactive”.
On the same count and under the same terms, as for `C=C(C)C(=O)OCC(F)(F)C(F)(F)C(F)(F)F`, the entry is “inactive”; as for `COC(=O)CCC(F)(F)C(F)(F)C(F)(F)C(F)(F)F`, “inactive”.
On to `O=C(Cl)C(F)(F)C(F)(F)C(F)(F)C(F)(F)C(F)(F)C(F)(F)C(F)(F)C(F)(F)F`, for which the AC50 is 46.1 µM (active) and 52.4 µM (active) and 49.7 µM (active).
Take `C=CC(=O)OCC(F)(F)C(F)(F)C(F)(F)C(F)(F)COC(=O)C=C`: the AC50 was 18.2 µM (active) and the result was inactive.
On to `FC(F)(F)C(F)(F)C(F)(F)C(F)(F)C(F)(F)C(F)(F)C(F)(F)Br`, for which the result was inactive.
The same measure, in the same setting: as for `C=C(C)C(=O)OCC(F)(F)C(F)(F)C(F)(F)C(F)(F)C(F)(F)C(F)(F)C(F)(F)F`, the entry is “inactive”; as for `O=C(CC(=O)C(F)(F)C(F)(F)F)C(F)(F)F`, “inactive”; as for `C=C(C)C(=O)OCCC(F)(F)C(F)(F)C(F)(F)C(F)(F)C(F)(C(F)(F)F)C(F)(F)F`, “inactive”.
On the same count and under the same terms, as for `NC(=O)C(F)(F)C(F)(F)C(F)(F)C(F)(F)F`, the entry is “inactive”.
As to `O=C(O)C(F)(F)C(F)(F)C(F)(F)C(F)(F)C(F)(F)C(F)(F)C(F)(F)C(F)(F)C(F)(F)C(F)F`, the AC50 was 21.4 µM (active) and 15.7 µM (active).
Turning to `FC(F)(F)C(F)(F)C(F)(F)C(F)(F)C(F)(F)C(F)(F)CCS`, the result was inactive.
As for `O=C(O)C(F)(F)C(F)(F)C(F)(F)C(F)(F)C(F)(F)C(F)(F)C(F)(F)C(F)(F)Cl`, the AC50 is 37.1 µM (active) and 30 µM (active).
In the case of `FC(F)(F)C(F)(F)C(F)(F)C(F)(F)C(F)(F)C(F)(F)CC1CO1` (stereo not given), the outcome was inactive.
On the same count and under the same terms, under `O=C(O)C(F)(F)C(F)(F)C(F)(F)F` stands “inactive”.
On to `FC(F)(F)C(F)(F)C(F)(F)CI`, for which the result was inactive.
Same read-out and setting: as for `CCO[Si](CCC(F)(F)C(F)(F)C(F)(F)C(F)(F)C(F)(F)C(F)(F)F)(OCC)OCC`, the entry is “inactive”.
On to `OCCCC(F)(F)C(F)(F)C(F)(F)C(F)(F)C(F)(F)C(F)(F)C(F)(F)F`, for which the AC50 is 44.8 µM (active) and 55.3 µM (active).
